In all, about 190,000 compounds went through this assay and about 1,300 (0.68%) were called active. Only a selection was taken, and actives are over-represented in it overall. Unmarked numbers belong to inactive results. No stated cut-off is given here; in the data, active means inhibition above about 50%; inactive means the rest.
Each molecule was assayed against Mannose-6-phosphate isomerase (Homo sapiens) (UniProt P34949) (assay: MPI inhibition at elevated mannose 6-phosphate – biochemical, fluorescence intensity, high mannose 6-phosphate, primary screen (AID 1220)). Conditions: recombinant PMI enzyme, coupled fluorescence intensity; at 20 µM; stronger effect = higher value.
Chain of Mannose-6-phosphate isomerase (Homo sapiens) (P34949 whole entry, looked up): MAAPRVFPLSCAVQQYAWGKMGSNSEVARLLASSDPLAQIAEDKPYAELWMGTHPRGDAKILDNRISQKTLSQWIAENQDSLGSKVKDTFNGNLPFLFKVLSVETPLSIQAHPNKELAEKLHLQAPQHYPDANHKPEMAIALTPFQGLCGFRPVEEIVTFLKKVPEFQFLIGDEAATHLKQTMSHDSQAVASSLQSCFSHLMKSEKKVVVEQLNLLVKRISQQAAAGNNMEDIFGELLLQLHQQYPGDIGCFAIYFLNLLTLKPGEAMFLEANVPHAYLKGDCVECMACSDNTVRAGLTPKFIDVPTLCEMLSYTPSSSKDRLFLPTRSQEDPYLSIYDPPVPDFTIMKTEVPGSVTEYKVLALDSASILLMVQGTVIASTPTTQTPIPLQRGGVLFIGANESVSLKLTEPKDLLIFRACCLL
For Cc1cc(C)cc(OCC(=O)OCCN2C(=O)c3ccccc3C2=O)c1, the inhibition was 11.5%.
In the case of CCC(=O)N1CCc2cc(S(=O)(=O)NC(Cc3ccccc3)C(=O)NC3CCCCC3)ccc21 (stereo not given), the inhibition is reported as -11.2%.
Work on CNC(=O)CN1C(=O)c2cccc3cccc1c23 yielded an inhibition of -3.7%.
In the case of O=C(Oc1c(CN2CCOCC2)cc(Cl)c2cccnc12)c1ccc(F)cc1, the inhibition is reported as 40.1%.
In the case of Cc1nc(C#N)c(N/N=C/c2c(F)cccc2Cl)o1, the inhibition is reported as 53.3% (active).
Work on COc1ccccc1N1CCN(c2cnccn2)CC1 yielded an inhibition of 5.8%.
In the case of CNc1ccc(Br)cc(C(=O)/C=C/c2cccc(Cl)c2Cl)c1=O, the inhibition is reported as 24.7%.
CSc1sc(C)cc1C1C(C#N)=C(N)N(c2cccnc2)C2=C1C(=O)CCC2 (stereo not given) gave an inhibition of 13.3%.
For CCCCNC(=S)Nc1ccccc1F, the inhibition was 59% (active).
For OCCCNC(=S)Nc1ccc2nccnc2c1, the inhibition was 53.9% (active).
COc1c(C(=O)NCCSC(C)(C)C)ccc2ccccc12 gave an inhibition of 2.8%.
Work on Cc1ccc(-n2c(N)c(S(=O)(=O)c3ccccc3)c3nc4ccccc4nc32)cc1 yielded an inhibition of 0.2%.
Molecule COc1cc(NC(=O)CCNC(=O)Cn2cnc3ccccc3c2=O)cc(OC)c1OC has an inhibition of 10.9%.
COc1ccc(/C=N/c2oc(C)c(C)c2C#N)c(OC)c1 was tested, and the inhibition was 51.5% (active).
Cc1ccn2c(-c3csc(NCc4ccco4)n3)c(C)nc2c1 showed an inhibition of 48.7%.
S=C1NCCOCCOCCNC(=S)N2CCOCCOCCN1CCOCCOCC2 showed an inhibition of 11.7%.
With COC(=O)c1ccc(OC(=O)c2ccco2)cc1 the inhibition was -6.2%.
For COCCCNC(=O)c1cc2cc(Br)ccc2oc1=O, the inhibition was -0.9%.
For COc1ccccc1CC(=O)NCC(c1ccco1)N1CCCCC1 (stereo not given), the inhibition was 58.9% (active).
For O=C(Cc1ccc(Cl)cc1)N/N=C/c1cccs1, the inhibition was 15.1%.
Cc1cc(S(=O)(=O)Nc2ccc(N(C)C)cc2)c(C)s1 gave an inhibition of 10.9%.
For CCOC(=O)c1ccccc1NC(=O)CSc1ccccc1, the inhibition was -10.2%.
In the case of CSc1nc2c(cc1C#N)CCCCC2, the inhibition is reported as -0.4%.
O=C(NCc1ccccc1)Nc1cccn(Cc2ccccc2F)c1=O showed an inhibition of 20.5%.
For FC(F)(F)C1=CC(c2ccccc2)=NCCN1, the inhibition was 0.2%.
Work on Cc1cc(C(=O)C(=O)O)c(C)n1-c1ccc(Cl)c(Cl)c1 yielded an inhibition of -3%.
For N#C/C(=C\c1cc(Cl)cc(Cl)c1O)C(=O)NC1CCCCC1, the inhibition was 66.7% (active).
Work on CC(C)OC(=O)c1ccc(NC(=O)c2ccco2)cc1 yielded an inhibition of 6.2%.
COc1ccccc1N1CSC2=C(C#N)C(c3ccc(SC)cc3)CC(=O)N2C1 (stereo not given) gave an inhibition of 7.1%.
For CN(C)CCCN(C(=O)CCOc1ccccc1)c1nc2c(F)cccc2s1, the inhibition was 54.4% (active).
